These results are taken from PubChem BioAssay (NCI).

About 83,000 compounds went through this panel and 20% of them were active in at least one assay; those are over-represented in the sample as a whole.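 Values shown are percent growth following 48 h exposure of cells in 96-well plates to a single concentration of compound; below 10 was considered active.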 Activity calls are given as the source filed them.

The test system of this experiment is HL-60(TB) leukemia. Nature of the experiment: NCI-60 one-dose screen, 48 h (100 = growth as untreated, 0 = no growth, -100 = all killed). The settings on record: 10 µM unless noted.
For `COc1cc(/C=C(\C#N)C(=O)c2ccccc2)ccc1OCc1ccccc1`, the growth is 103% (inactive).

Consider `COc1ccc(OC)c2c1CCC1(C2)NC(=O)NC1=O` (stereo not given), for which the growth is 111% (inactive).

`COC(=O)C1=C(C)NC(C)=C(C(=O)OCC(C)C)C1c1ccccc1[N+](=O)[O-]` (stereo not given): the growth is 28.9% (inactive).

In the case of `COc1cc(CNC(=O)CCCC/C=C/C(C)C)ccc1OCc1cn(-c2cccc([N+](=O)[O-])c2)nn1`, the growth is 109% (inactive).

On to `CN1CCN(c2cc3c(cc2F)c(=O)c(C(=O)O)cn3-c2ccc(F)cc2)CC1`, for which the growth was 99.3% (inactive).

On to `C=C1CCC2C3(C)COC(C)(C)OC3CCC2(C)C1C/C=C1/C(=O)OCC1OC(C)=O` (stereo not given), for which the growth is -43.8% (active).

For `COC(=O)/C=C1\Sc2cc(F)ccc2NC1=O`, the growth was 97.7% (inactive).

Regarding `COc1c(C)cnc(CSc2nc(-c3ccc(C)cc3)cn2-c2ccc(Cl)cc2)c1C`, the growth was 95.8% (inactive).

On to `N#C/C(=C\N1C(=O)/C(=C/c2cccc([N+](=O)[O-])c2)SC1=S)c1nc2ccccc2s1`, for which the growth is 94.5% (inactive).

Regarding `COc1cc2cc3c(=O)n4c(cc5cc(OC)ncc54)c(=O)n3c2cn1`, the growth is 89.3% (inactive).

On to `COc1ccc(-c2cc(/C=C3\C(=O)Nc4ccc(Cl)cc43)[nH]n2)cc1OC`, for which the growth was 60.2% (inactive).

Turning to `Cc1cc(NCCCCNc2ccnc3cc(Cl)ccc23)nc(Nc2ccc(C(=O)N3CCCC3)cc2)n1`, the growth is 14.7% (inactive).

As to `NCCNc1nc(Nc2ccc(-c3nc4ccccc4[nH]3)cc2)c2cn[nH]c2n1`, the growth was 91.9% (inactive).

Consider `COC1CC(C)C(OC)c2cc(O)cc(c2O)NC(=O)/C(C)=C/C=C\C(C)C(OC(N)=O)/C(C)=C\C(C)C1OC` (stereo not given), for which the growth is -51.6% (active).

For the compound `CCOC(C=O)OCC`, the growth is 104% (inactive).

Regarding `O=C(Nc1ccc(Oc2ccc(F)cc2)c(Cl)c1)c1cnccn1`, the growth is 21.4% (inactive).

Turning to `COc1cccc(Oc2ccccc2NC(=O)CNC(=O)c2cccc3ccccc23)c1`, the growth was -25.2% [5 µM] (active).

For `N=S(c1ccccc1[N+](=O)[O-])c1ccccc1[N+](=O)[O-]`, the growth is 10.1% (inactive).

Consider `O=S(=O)(NCCNc1nccc(-c2c(-c3cccc(O)c3)nc3occn23)n1)c1ccc(Cl)cc1`, for which the growth was 76.4% (inactive).

For `CCOC(=O)/C(=C\c1ccc2ccccc2c1)P(=O)(OCC)OCC`, the growth was 8.83% (active).

As to `CN(C)CCCC1(c2ccc(F)cc2)OCc2cc(-c3ccc4cc[nH]c4c3)ccc21` (stereo not given), the growth was 27.6% (inactive).

Take `Cc1nnc(-c2ccc3c(c2)nc(/C=C/c2ccccc2)n3C2CCCCC2)o1`: the growth was 65.3% (inactive).

Turning to `COc1ccc(C(=O)/C=C/c2ccccc2)cc1S(N)(=O)=O`, the growth is 64.2% (inactive).

For the compound `N#C/C(=C\c1ccc(-c2ccc(Br)cc2)o1)c1nc(-c2cccs2)cs1`, the growth is 92.7% (inactive).

In the case of `COc1ccc(-c2nc(C#N)c(NCC(c3ccc(Cl)cc3)N3CCCCC3)o2)cc1` (stereo not given), the growth was 74.3% (inactive).
